Our source for the Potency and activity change, positive = activation values is PubChem BioAssay (Tox21).

Test [1] is described as follows: qHTS assay to identify small molecule antagonists of the estrogen related receptor (ERR) signaling pathway from Tox21 library - cell viability counter screen (AID 1224834). Further: nearly all actives have a fitted effect of over 30% in size. Further: potency means the concentration at half of the fitted maximal effect. The procedure, abridged: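 Fluorescence from CellTiter-Fluor gives the viability read-out, taken 30 min after reagent addition. Before that, ERR cells seeded 6 h earlier were incubated with compounds for 17.5 h at 37 C.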
In general terms: Quantitative high-throughput screening tests each substance at several concentrations.

In test [2] the target is Luciferin 4-monooxygenase (Photinus pyralis) (UniProt P08659). Kind of test: qHTS assay to identify small molecule inhibitors of firefly luciferase (AID 1224835). Further: nearly all actives have a fitted effect of over 25% in size. Further: potency means the concentration at half of the fitted maximal effect. Put shortly:
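Quantitative HTS format; KM concentrations of both substrates. Purified P. pyralis FLuc activity quantified from luminescence images.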

Test [3] in a line: qHTS assay to identify small molecule agonists of the constitutive androstane receptor (CAR) signaling pathway - cell viability counter screen (AID 1224836). Further: nearly all actives have a fitted effect of over 45% in size. The procedure, abridged:
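Cell viability multiplexed with the CAR agonist screen: CellTiter-Fluor fluorescence after 23 hr at 37 C. HepG2-CYP2B6-hCAR cells got compounds at 15 concentrations with PK11195 at 0.75 uM final.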

Test [4] is described as follows: qHTS assay to identify small molecule antagonists of the constitutive androstane receptor (CAR) signaling pathway - cell viability counter screen (AID 1224837). Further: nearly all actives have a fitted effect of over 45% in size. Put shortly: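 HepG2-CYP2B6-hCAR cells, 2500/well, 4 hr pre-incubation; compound titration, 15 conc.; CITCO 50 nM final; 23 hr, 37 C/5% CO2; CellTiter-Fluor, fluorescence intensity.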
Test [5] deals with Nuclear receptor subfamily 1 group I member 3 (Homo sapiens) (UniProt Q14994). The experiment in a line: qHTS assay to identify small molecule antagonists of the constitutive androstane receptor (CAR) signaling pathway (AID 1224838).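 Further: HepG2 cells stably expressing hCAR with CYP2B6 luciferase reporter stimulated by CITCO; nearly all actives have a fitted effect of over 40% in size.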 Put shortly:
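HepG2-CYP2B6-hCAR cells; 4 h pre-incubation; cpd (15 conc) + CITCO 50 nM final; 24 h, 37 C/5% CO2; ONE-Glo, luminescence.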

Test [6] is described as follows: qHTS assay to identify small molecule antagonists of the estrogen related receptor signaling pathway with the pleiotropic PPARgamma coactivator (PGC) from Tox21 10K library - cell viability counter screen (AID 1224840; active means well fitted cell-killing curve with a large enough effect in the repeat runs, not every such curve was filed as active; further: nearly all actives have a fitted effect of over 40% in size). Put shortly:
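PGC/ERR cells, 2,000/well; 6 h pre-incubation 37 C/5% CO2; cpd in DMSO via pin tool; 17.5 h 37 C; CellTiter-Fluor, 30 min; fluorescence.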

A short description of test [7]: qHTS assay to identify small molecule antagonists of the estrogen related receptor signaling pathway with the pleiotropic PPARgamma coactivator (PGC) from Tox21 10K library (AID 1224841; call rule not given here; further: actives are mostly falling curves and most rising ones were filed inactive; nearly all actives have a fitted effect of over 50% in size). The procedure, abridged:
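PGC/ERR cell line, 2,000 cells/well; 6 h pre-incubation 37 C/5% CO2; compounds (DMSO) pinned in; 18 h, 37 C; One-Glo, 30 min RT; luminescence.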

A short description of test [8]: qHTS assay to identify small molecule agonists of the estrogen related receptor signaling pathway with the pleiotropic PPARgamma coactivator (PGC) from Tox21 10K library (AID 1224842). Further: nearly all actives have a fitted effect of over 15% in size. Further: potency means the concentration at half of the fitted maximal effect. The procedure, abridged: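 PGC/ERR reporter cells (NTP line) were seeded 2,000 per well, rested 6 h at 37 C/5% CO2, then pin-dosed with compounds in DMSO for 18 h at 37 C; luciferase read by One-Glo luminescence after 30 min at room temperature.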

Test [9] has as its target Thyrotropin receptor (Homo sapiens) (UniProt P16473). The experiment in a line: qHTS assay to identify small molecule agonists of the thyroid stimulating hormone receptor (TSHR) signaling pathway (AID 1224843; calls by dose curve; further: nearly all actives have a fitted effect of over 45% in size). Put shortly:
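Cell line HEK293 with TSHR; density 800/well. Exposure 30 min RT. Readout HTRF cAMP (cAMP-d2/anti-cAMP-cryptate), 1 h RT before reading.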

The nature of test [10]: qHTS assay to identify small molecule agonists of the hypoxia (HIF-1) signaling pathway - cell viability counter screen (AID 1224844; calls by dose curve; further: nearly all actives have a fitted effect of over 50% in size). The procedure, abridged:
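ME-180 HRE-bla cells, 2,000/well, 0.5% dialyzed FBS; 5 hr settle, 17 hr compound at 37C/5% CO2; CCF4-AM reporter read first, then CellTiter-Glo luminescence after 30 min RT.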

Test [11] in a line: qHTS assay to identify small molecule agonists of H2AX (AID 1224845; active means well fitted activation curve with a large enough effect in the signal ratio in the repeat runs, not every such curve was filed as active; the % refers to the signal ratio). Put shortly:
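Wild-type CHO-K1 cells plated overnight, then exposed 3 hr at 37C to compounds at 15 concentrations (0.76% DMSO). Lysed, then HTRF anti-pH2AX(S139)-cryptate/anti-H2AX-d2 detection after 24 hr at room temperature; emissions 665 and 620 nm.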

Test [12] in a line: qHTS assay to identify small molecule agonists of the hypoxia (HIF-1) signaling pathway (AID 1224846; active means well fitted activation curve with a large enough effect in the signal ratio in the repeat runs, not every such curve was filed as active; the % refers to the signal ratio). Put shortly: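 Cell line: CellSensor HRE-bla ME-180; 2,000 cells/well; 0.5% dialyzed FBS; 5 h preincubation; DMSO compound pin transfer; 17 h, 37C, 5% CO2; CCF4-AM added; bla FRET signal scored for activation.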
A short description of test [13]: qHTS assay to identify small molecule antagonists of the estrogen related receptor (ERR) signaling pathway from Tox21 library (AID 1224848). Further: nearly all actives have a fitted effect of over 50% in size. Further: potency means the concentration at half of the fitted maximal effect. Put shortly: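 Screening used an ERR reporter line supplied by NTP, exposed for 18 h at 37 C to library compounds delivered in DMSO. Signal was luciferase luminescence developed with ONE-Glo at room temperature for 30 min.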

The nature of test [14]: qHTS assay to identify small molecule agonists of the estrogen related receptor (ERR) signaling pathway from Tox21 library (AID 1224849; calls by dose curve; further: nearly all actives have a fitted effect of over 15% in size). As to conditions: ERR reporter cell line, ONE-Glo luciferase, 18 h. Put shortly:
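ERR cells, 6 h pre-incubation 37 C/5% CO2; cpd in DMSO pinned; 18 h 37 C; ONE-Glo added, 30 min RT; luminescence read. Agonist mode, qHTS.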

Test [15] in a line: qHTS RealTime-Glo MT Cell Viability Assay in HepG2 cells - 24 hour (AID 1224867). Further: nearly all actives have a fitted effect of over 50% in size. The procedure, abridged: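 Tox21 10K library screened in qHTS format on HepG2 cells carrying RealTime-Glo reagents. Compounds were added after a 5 h preincubation, and the luminescent signal from continuous culture was measured repeatedly during 40 h treatment.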
Test [16] in a line: qHTS RealTime-Glo MT Cell Viability Assay in HEK293 cells - 32 hour (AID 1224868). Further: nearly all actives have a fitted effect of over 50% in size. Further: potency means the concentration at half of the fitted maximal effect. The procedure, abridged:
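Luminescence generated by NanoLuc from substrate produced by living HEK293 cells served as the viability signal. Each value reflects the reading at its stated time point during continuous 40 h compound exposure at 37 C.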

A short description of test [17]: A CellTox Green Cytotoxicity Assay to monitor cytotoxicity in HEK293 cells - 0 hour (AID 1224869). Further: nearly all actives have a fitted effect of over 50% in size. Put shortly:
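Nonlytic real-time cytotoxicity: HEK293 + CellTox Green reagent plated, 5 h preincubation, pintool compound addition (23 nL in DMSO), 37 C for 40 h, fluorescence measured at successive time points.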

Test [18] can be described thus: qHTS RealTime-Glo MT Cell Viability Assay in HepG2 cells - 40 hour (AID 1224870). Further: nearly all actives have a fitted effect of over 50% in size. Put shortly:
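HepG2 cells mixed with RealTime-Glo MT reagents (NanoLuc plus cell-permeant prosubstrate) were seeded at 600 cells/well, incubated 5 h at 37 C/5% CO2, then pinned with compounds in DMSO; nonlytic luminescence tracked viability during 40 h treatment.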

The nature of test [19]: qHTS assay to identify small molecule agonists of H2AX - cell viability counter screen (AID 1224847; calls by dose curve; further: top concentration of the series differs between compounds; nearly all actives have a fitted effect of over 30% in size). The procedure, abridged:
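Counter-screen for viability: CellTiter-Glo ATP luminescence read after 3 h compound treatment (15-point titration, 0.76% DMSO final) of CHO-K1 cells at 37C, with 30 min room-temperature reagent incubation.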

A number with no mark means an inactive call. Records with an inconclusive call do not appear. Active and inactive are the calls of the source. Unless noted, the call rests on the fitted dose curve; in most records, active means well fitted curve in the direction sought with a large enough effect in the repeat runs; inconclusive means weak or mixed curves; inactive means no such curve, though single readings can be large; an effect the other way counts as inactive or inconclusive.
On the % scale 0 is the no-effect control and ±100 the full control effect.

Chain of Nuclear receptor subfamily 1 group I member 3 (Homo sapiens) (Q14994 whole entry, looked up): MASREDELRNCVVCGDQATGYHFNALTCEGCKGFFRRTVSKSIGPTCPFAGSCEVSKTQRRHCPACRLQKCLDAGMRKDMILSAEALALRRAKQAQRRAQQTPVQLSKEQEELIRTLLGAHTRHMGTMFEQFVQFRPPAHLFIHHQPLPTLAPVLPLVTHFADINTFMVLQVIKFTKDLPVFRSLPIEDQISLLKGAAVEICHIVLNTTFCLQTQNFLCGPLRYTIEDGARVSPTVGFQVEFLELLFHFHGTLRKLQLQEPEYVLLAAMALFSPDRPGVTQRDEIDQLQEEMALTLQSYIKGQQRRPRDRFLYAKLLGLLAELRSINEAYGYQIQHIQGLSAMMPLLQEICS
Chain of Luciferin 4-monooxygenase (Photinus pyralis) (P08659 whole entry, looked up): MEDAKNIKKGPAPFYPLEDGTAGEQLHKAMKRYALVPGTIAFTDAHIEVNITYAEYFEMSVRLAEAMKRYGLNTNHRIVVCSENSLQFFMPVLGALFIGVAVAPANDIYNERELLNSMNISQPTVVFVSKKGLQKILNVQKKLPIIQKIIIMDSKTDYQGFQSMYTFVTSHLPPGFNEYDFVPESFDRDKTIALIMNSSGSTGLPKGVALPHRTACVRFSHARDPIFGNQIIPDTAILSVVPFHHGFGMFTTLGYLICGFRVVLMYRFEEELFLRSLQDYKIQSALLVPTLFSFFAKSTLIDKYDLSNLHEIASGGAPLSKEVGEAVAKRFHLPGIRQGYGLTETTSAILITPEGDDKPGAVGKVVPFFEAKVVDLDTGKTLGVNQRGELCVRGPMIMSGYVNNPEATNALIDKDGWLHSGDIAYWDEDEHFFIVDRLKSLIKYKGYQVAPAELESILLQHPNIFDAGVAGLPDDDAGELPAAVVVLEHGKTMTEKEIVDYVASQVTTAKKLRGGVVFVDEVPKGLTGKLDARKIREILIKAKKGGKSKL
Chain of Thyrotropin receptor (Homo sapiens) (P16473 whole entry, looked up): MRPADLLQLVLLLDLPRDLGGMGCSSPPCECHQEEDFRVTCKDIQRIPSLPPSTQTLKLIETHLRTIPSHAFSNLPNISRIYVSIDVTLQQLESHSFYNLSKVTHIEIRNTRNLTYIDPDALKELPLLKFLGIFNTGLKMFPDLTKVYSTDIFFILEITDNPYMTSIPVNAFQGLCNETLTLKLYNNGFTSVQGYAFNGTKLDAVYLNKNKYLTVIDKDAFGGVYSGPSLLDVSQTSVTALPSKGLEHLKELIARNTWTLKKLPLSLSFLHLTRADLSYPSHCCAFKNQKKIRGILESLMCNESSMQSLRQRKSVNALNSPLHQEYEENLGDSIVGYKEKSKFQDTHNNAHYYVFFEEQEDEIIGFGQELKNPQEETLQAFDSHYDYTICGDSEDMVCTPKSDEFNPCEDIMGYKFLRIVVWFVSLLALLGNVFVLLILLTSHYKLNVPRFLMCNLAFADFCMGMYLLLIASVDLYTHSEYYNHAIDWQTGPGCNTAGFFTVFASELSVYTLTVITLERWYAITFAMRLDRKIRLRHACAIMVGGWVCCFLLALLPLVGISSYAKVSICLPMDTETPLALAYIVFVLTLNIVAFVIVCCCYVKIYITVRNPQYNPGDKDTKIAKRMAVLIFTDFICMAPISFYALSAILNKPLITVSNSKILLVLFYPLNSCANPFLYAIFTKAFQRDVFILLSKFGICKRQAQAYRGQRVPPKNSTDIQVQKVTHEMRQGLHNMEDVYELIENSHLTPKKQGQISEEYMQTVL

`CCC(COC(=O)CCS)(COC(=O)CCS)COC(=O)CCS`: the Potency entry in test [1], in test [2], in [3], in test [4], in test [5] and in test [6] was “inactive” throughout. Besides, the Potency result in test [7], in test [8], in test [9], in test [10], in test [11] and in test [12] was “inactive” throughout. Further, the Potency result in test [13], in [15], in [16], in test [17] and in test [18] was “inactive” throughout. Further, the activity change, positive = activation in [14] (at 92.4 µM (top of the series)) was 4.52%.
For the molecule `C[Si](Cl)(c1ccccc1)c1ccccc1`, the Potency result in test [1], in test [2], in test [3], in [4], in test [5] and in [6] was “inactive” each time. The Potency entry in test [7], in test [8], in [9], in test [10], in [11] and in [12] was “inactive” each time. In [15], the Potency result was “inactive”. The activity change, positive = activation in test [14] (at 92.4 µM (top of the series)) is -19%.
Regarding `O=c1oc2cc(O)ccc2c2oc3cc(O)ccc3c12`, the Potency result in [1], in test [3], in [4], in test [5], in [6] and in test [7] was “inactive” each time. Moreover, the Potency result in [10], in test [19], in test [13], in test [15] and in [18] was “inactive” in each case. The figures for the Potency in test [2] and in test [8] were 19.2 µM (active) and 58.6 µM (active), respectively.
Regarding `CC(C)OC(=O)C(O)(CC(=O)O)CC(=O)O`, the Potency result in test [1], in test [2], in test [3], in test [4], in test [5] and in test [6] was “inactive” in each case. Also, the Potency result in test [7], in test [8], in [9], in test [10], in test [11] and in [12] was “inactive” each time. Besides, the Potency result in test [19], in test [13], in test [15], in test [16] and in test [18] was “inactive” each time. The activity change, positive = activation in test [14] (at 92.4 µM (top of the series)) is 4.45%.
For the molecule `COc1ccc2c(c1)c(CC(=O)OC/C=C(\C)CC/C=C(\C)CCC=C(C)C)c(C)n2C(=O)c1ccc(Cl)cc1`, the Potency entry in test [1], in test [2], in [3], in test [4], in test [5] and in [6] was “inactive” in each case. Also, the Potency result in test [7], in test [8], in [11], in test [19], in test [13] and in [15] was “inactive” each time. The Potency entry in test [16] and in test [17] was “inactive” throughout. In addition, the activity change, positive = activation in [14] (at 42.5 µM (top of the series)) is -0.248%.
For `O=C(/C=C/c1ccccc1)OC/C=C/c1ccccc1`, the Potency result in [1], in test [3], in [4], in test [5], in test [6] and in [7] was “inactive” throughout. Also, the Potency result in [8], in test [10], in [11], in test [12], in test [13] and in test [15] was “inactive” throughout. The Potency result in [16], in test [17] and in [18] was “inactive” throughout. The Potency in test [2] was 71 µM (active). Besides, the activity change, positive = activation in [14] (at 92.4 µM (top of the series)) was 3.92%.
With `CN1CCN2c3ccccc3Cc3ccccc3C2C1` (stereo not given), the Potency entry in test [1], in test [2], in [3], in [4], in [5] and in test [6] was “inactive” each time. The Potency entry in test [7], in test [8], in test [9], in test [11], in [19] and in test [13] was “inactive” throughout. Further, the Potency result in test [15], in test [16], in [17] and in test [18] was “inactive” throughout. The activity change, positive = activation in test [14] (at 42.5 µM (top of the series)) is -10.4%.
As to `COC1=C(OC)C(=O)C(CCCCCCCCCCO)=C(C)C1=O`, the Potency in test [1] was 23.7 µM (active); in test [13] it was 18.8 µM (active); in [16], 5.35 µM (active). The Potency entry in test [2], in [3], in [4], in test [5], in test [6] and in [8] was “inactive” each time. Moreover, the Potency result in [15], in test [17] and in test [18] was “inactive” each time. Moreover, in test [14] (at 42.5 µM (top of the series)), the activity change, positive = activation was -46.7%.
